Assay results as given in PubChem BioAssay (NCI).
This is part of a sample that, as a whole, favours compounds with a hit. Of some 83,000 tested, about 20% had one in any assay.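 Compound tested at a single concentration for 48 hours in 96-well plates; a percent growth value below 10 was scored as active.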 Activity calls are given as the source filed them.

Assays:
Test in all cases: NCI-60 one-dose screen, 48 h (100 = growth as untreated, 0 = no growth, -100 = all killed)
Details in all cases: 10 µM unless noted
SR leukemia = tested on: SR leukemia
RPMI-8226 leukemia = tested on: RPMI-8226 leukemia
OVCAR-8 ovarian = tested on: OVCAR-8 ovarian
OVCAR-5 ovarian = tested on: OVCAR-5 ovarian
OVCAR-4 ovarian = tested on: OVCAR-4 ovarian
SK-OV-3 ovarian = tested on: SK-OV-3 ovarian
IGROV1 ovarian = tested on: IGROV1 ovarian
OVCAR-3 ovarian = tested on: OVCAR-3 ovarian
HS 578T breast = tested on: HS 578T breast
NCI/ADR-RES ovarian = tested on: NCI/ADR-RES ovarian
T-47D breast = tested on: T-47D breast
BT-549 breast = tested on: BT-549 breast
MDA-MB-435 melanoma = tested on: MDA-MB-435 melanoma
SW-620 colon = tested on: SW-620 colon
MCF7 breast = tested on: MCF7 breast
HCT-116 colon = tested on: HCT-116 colon
HCC-2998 colon = tested on: HCC-2998 colon
KM12 colon = tested on: KM12 colon

Measured: growth

CNC(=O)c1cc(Oc2cccc3nc(NC(=O)Nc4ccc(F)cc4F)ccc23)ccn1
inactive: SR leukemia 18% | RPMI-8226 leukemia 30.4% | OVCAR-8 ovarian 13.9% | OVCAR-5 ovarian 70.3% | SK-OV-3 ovarian 35.3% | IGROV1 ovarian 35% | NCI/ADR-RES ovarian 22.5% | T-47D breast 21% | BT-549 breast 45.5% | MDA-MB-435 melanoma 32.6% | SW-620 colon 59.7% | MCF7 breast 37.8% | HCC-2998 colon 70.2% | KM12 colon 57.7%
active: OVCAR-4 ovarian -63.4% | OVCAR-3 ovarian 0.213% | HS 578T breast 5.37% | HCT-116 colon -33.1%

C=CCn1c(SCC(=O)Nc2ccc(C(=O)/C=C/c3ccc(Cl)cc3)cc2)nnc1-c1ccc(Cl)c(Cl)c1
inactive: SR leukemia 57% | OVCAR-8 ovarian 75.6% | OVCAR-5 ovarian 90.5% | OVCAR-4 ovarian 86.7% | SK-OV-3 ovarian 85.7% | IGROV1 ovarian 76.4% | OVCAR-3 ovarian 83.8% | HS 578T breast 90.8% | NCI/ADR-RES ovarian 83.9% | T-47D breast 76.6% | BT-549 breast 78% | MDA-MB-435 melanoma 37.9% | SW-620 colon 90.9% | MCF7 breast 19.7% | HCC-2998 colon 95.9% | KM12 colon 85.2%
active: RPMI-8226 leukemia -34.5% | HCT-116 colon -71.5%

COc1cccc2cc(N(C)c3ncnc4ccccc34)ccc12
inactive: OVCAR-5 ovarian 54.3% | OVCAR-4 ovarian 34.7% | SK-OV-3 ovarian 33.9% | IGROV1 ovarian 14.4% | HS 578T breast 40.9% | T-47D breast 59.1% | BT-549 breast 32.3% | MDA-MB-435 melanoma 16.6% | SW-620 colon 20.5% | HCC-2998 colon 21.2%
active: SR leukemia 9.25% | RPMI-8226 leukemia -18.3% | OVCAR-8 ovarian 6.23% | OVCAR-3 ovarian 6.13% | NCI/ADR-RES ovarian 8.39% | MCF7 breast 6.28% | HCT-116 colon 8.07% | KM12 colon 5.11%

Cc1ccc(-c2nn(CC(=O)N3CCOCC3)c(N)c2C#N)cc1
inactive: SR leukemia 99% | RPMI-8226 leukemia 108% | OVCAR-8 ovarian 99.8% | OVCAR-5 ovarian 105% | OVCAR-4 ovarian 91.8% | SK-OV-3 ovarian 109% | IGROV1 ovarian 106% | OVCAR-3 ovarian 113% | HS 578T breast 93.1% | NCI/ADR-RES ovarian 108% | T-47D breast 105% | BT-549 breast 98.7% | MDA-MB-435 melanoma 99.2% | SW-620 colon 104% | MCF7 breast 92.5% | HCT-116 colon 101% | HCC-2998 colon 102% | KM12 colon 108%

COc1cc(C)cc(-c2c(-c3cc(N4CC(O)C4)nc(-c4cccnc4)n3)cnn2C)c1
inactive: SR leukemia 88.3% | RPMI-8226 leukemia 77.7% | OVCAR-8 ovarian 92.7% | OVCAR-5 ovarian 99.9% | OVCAR-4 ovarian 88.7% | SK-OV-3 ovarian 118% | IGROV1 ovarian 120% | OVCAR-3 ovarian 101% | HS 578T breast 80.5% | NCI/ADR-RES ovarian 83.1% | T-47D breast 62.6% | BT-549 breast 89.7% | MDA-MB-435 melanoma 92% | SW-620 colon 101% | MCF7 breast 87.6% | HCT-116 colon 96.1% | HCC-2998 colon 92.8% | KM12 colon 84.7%

COc1ccc(CNc2c3ccccc3nc3ccccc23)cc1OC
active: SR leukemia 8.57% | RPMI-8226 leukemia 0.62% | MCF7 breast 0.674%
inactive: OVCAR-8 ovarian 23.9% | OVCAR-5 ovarian 27.5% | OVCAR-4 ovarian 21.4% | SK-OV-3 ovarian 41.2% | IGROV1 ovarian 10.9% | OVCAR-3 ovarian 43.7% | HS 578T breast 37.2% | NCI/ADR-RES ovarian 19.3% | T-47D breast 25.8% | BT-549 breast 42.1% | MDA-MB-435 melanoma 29.4% | SW-620 colon 16% | HCT-116 colon 12.2% | HCC-2998 colon 30.1% | KM12 colon 31.6%

CCCC1Cc2cc(-n3nc(C)c4c3CC(C)(C)CC4=O)cc(NC3CCC(O)CC3)c2C(=O)N1 (stereo unspecified)
inactive: SR leukemia 29.5% | RPMI-8226 leukemia 51% | OVCAR-8 ovarian 40.3% | OVCAR-5 ovarian 58.8% | OVCAR-4 ovarian 62.5% | SK-OV-3 ovarian 17.1% | IGROV1 ovarian 24.7% | OVCAR-3 ovarian 52.6% | HS 578T breast 59.1% | NCI/ADR-RES ovarian 47% | T-47D breast 46.9% | BT-549 breast 68.4% | MDA-MB-435 melanoma 26.8% | SW-620 colon 20.4% | MCF7 breast 36.5% | HCT-116 colon 15.4% | HCC-2998 colon 34.2% | KM12 colon 15.5%

Cc1cc(=O)oc2cc(Oc3nc(-c4ccccc4)cn4c(-c5ccccc5)cnc34)ccc12
inactive: SR leukemia 54.5% | RPMI-8226 leukemia 51% | OVCAR-8 ovarian 61.6% | OVCAR-5 ovarian 105% | OVCAR-4 ovarian 60.7% | SK-OV-3 ovarian 63.1% | IGROV1 ovarian 83.7% | OVCAR-3 ovarian 76.6% | HS 578T breast 58.6% | NCI/ADR-RES ovarian 45.4% | T-47D breast 38.5% | BT-549 breast 82.6% | MDA-MB-435 melanoma 72.1% | SW-620 colon 88.3% | MCF7 breast 50.5% | HCT-116 colon 39.3% | HCC-2998 colon 81% | KM12 colon 75.5%

CC(C)(C)n1cc(-c2ccnc(NCCNS(=O)(=O)c3ccc(Br)cc3)c2)c(-c2cccc(O)c2)n1
active: SR leukemia -10.5% | RPMI-8226 leukemia 3.61% | T-47D breast 8.09% | SW-620 colon 5.53% | MCF7 breast 8.18% | HCC-2998 colon -17.5%
inactive: OVCAR-8 ovarian 35.7% | OVCAR-5 ovarian 47.5% | OVCAR-4 ovarian 42.8% | SK-OV-3 ovarian 53.2% | IGROV1 ovarian 40.4% | OVCAR-3 ovarian 38.6% | HS 578T breast 16.8% | NCI/ADR-RES ovarian 33% | BT-549 breast 30.8% | MDA-MB-435 melanoma 28.1% | HCT-116 colon 19.7% | KM12 colon 17.3%

COc1cccc(NC(=O)c2sc3nc(C)c(C(=O)c4ccccc4)cc3c2N)c1
inactive: SR leukemia 45.4% | RPMI-8226 leukemia 94.5% | OVCAR-8 ovarian 98.8% | OVCAR-5 ovarian 97.5% | OVCAR-4 ovarian 87.9% | SK-OV-3 ovarian 41% | IGROV1 ovarian 91.7% | OVCAR-3 ovarian 92.9% | HS 578T breast 72.9% | NCI/ADR-RES ovarian 98.1% | T-47D breast 88.6% | BT-549 breast 91.8% | MDA-MB-435 melanoma 29.9% | SW-620 colon 91.4% | MCF7 breast 69.5% | HCT-116 colon 95.9% | HCC-2998 colon 109% | KM12 colon 88%

COc1ccc(/C=N/NC(=O)Cn2nnc3ccccc32)cc1
inactive: SR leukemia 96% | RPMI-8226 leukemia 101% | OVCAR-8 ovarian 96.7% | OVCAR-5 ovarian 104% | OVCAR-4 ovarian 115% | SK-OV-3 ovarian 95.5% | IGROV1 ovarian 95.9% | OVCAR-3 ovarian 95% | HS 578T breast 77.6% | NCI/ADR-RES ovarian 104% | T-47D breast 92.1% | BT-549 breast 107% | MDA-MB-435 melanoma 98.2% | SW-620 colon 92.9% | MCF7 breast 86.4% | HCT-116 colon 93.7% | HCC-2998 colon 116% | KM12 colon 90.7%

CNC1=C([N+](=O)[O-])C(c2ccc(OC)cc2)C(C#N)=C(c2ccc[nH]2)O1 (stereo unspecified)
inactive: SR leukemia 98.2% | RPMI-8226 leukemia 96.2% | OVCAR-8 ovarian 99.8% | OVCAR-5 ovarian 109% | OVCAR-4 ovarian 92.8% | SK-OV-3 ovarian 102% | IGROV1 ovarian 104% | OVCAR-3 ovarian 107% | HS 578T breast 98.1% | NCI/ADR-RES ovarian 110% | T-47D breast 100% | BT-549 breast 101% | MDA-MB-435 melanoma 96% | SW-620 colon 104% | MCF7 breast 86.4% | HCT-116 colon 99% | HCC-2998 colon 100% | KM12 colon 114%

COc1cc2c(c(OC)c1OC)CCC(c1cccc(C(=O)Nc3ccc([N+](=O)[O-])cc3)c1)O2 (stereo unspecified)
inactive: SR leukemia 24.9% | OVCAR-8 ovarian 42% | OVCAR-5 ovarian 84.3% | OVCAR-4 ovarian 40.7% | SK-OV-3 ovarian 78.4% | IGROV1 ovarian 72.2% | OVCAR-3 ovarian 56.5% | HS 578T breast 77.1% | NCI/ADR-RES ovarian 38.2% | BT-549 breast 27.4% | MDA-MB-435 melanoma 54.5% | SW-620 colon 77.7% | MCF7 breast 45.9% | HCT-116 colon 40.4% | HCC-2998 colon 68.3% | KM12 colon 57.7%
active: RPMI-8226 leukemia 9.24% | T-47D breast 9.09%

CO[C@H]1/C=C/O[C@@]2(C)Oc3c(C)c(O)c4c(O)c(c5c(nc6cc(C)ccn65)c4c3C2=O)NC(=O)/C(C)=C\C=C\[C@H](C)[C@H](O)[C@@H](C)C(O)[C@@H](C)[C@H](OC(C)=O)[C@@H]1C (stereo partly specified)
inactive: SR leukemia 99.3% | RPMI-8226 leukemia 104% | OVCAR-8 ovarian 98.3% | OVCAR-5 ovarian 113% | OVCAR-4 ovarian 100% | SK-OV-3 ovarian 31.9% | IGROV1 ovarian 97% | OVCAR-3 ovarian 104% | HS 578T breast 72% | NCI/ADR-RES ovarian 104% | BT-549 breast 97.4% | MDA-MB-435 melanoma 104% | SW-620 colon 114% | MCF7 breast 103% | HCT-116 colon 94.9% | HCC-2998 colon 106% | KM12 colon 108%
active: T-47D breast -5.36%

C#CC(F)(F)[C@]1(O)CCC2C3CCC4=CC(=O)CCC4=C3[C@@H](c3ccc(N(C)C)cc3)C[C@@]21C (stereo partly specified)
inactive: SR leukemia 63.8% | RPMI-8226 leukemia 74.6% | OVCAR-8 ovarian 86.7% | OVCAR-5 ovarian 119% | OVCAR-4 ovarian 88.4% | SK-OV-3 ovarian 87.8% | IGROV1 ovarian 99% | OVCAR-3 ovarian 95.1% | HS 578T breast 89.1% | NCI/ADR-RES ovarian 94.6% | T-47D breast 44% | BT-549 breast 88.7% | MDA-MB-435 melanoma 103% | SW-620 colon 103% | MCF7 breast 57.8% | HCT-116 colon 71.2% | HCC-2998 colon 111% | KM12 colon 99.3%

CN1CCN(Cc2ccc(NC(=O)c3cncc(C#Cc4c(N)ncc5ccccc45)c3)cc2C(F)(F)F)CC1
inactive: BT-549 breast 14.6%
active: SR leukemia -42.6% | RPMI-8226 leukemia -38% | OVCAR-8 ovarian -62.3% | OVCAR-5 ovarian -22.2% | OVCAR-4 ovarian -55.1% | SK-OV-3 ovarian 8.37% | IGROV1 ovarian -62% | OVCAR-3 ovarian -78.4% | HS 578T breast -31.5% | NCI/ADR-RES ovarian -24.5% | T-47D breast -64.5% | MDA-MB-435 melanoma -90.3% | SW-620 colon -71.3% | MCF7 breast -70.8% | HCT-116 colon -96.5% | HCC-2998 colon -60.7% | KM12 colon -65.2%

COC(=O)c1nc(-c2ccccc2)oc1S(=O)(=O)N1CCN(c2ccc(OC)cc2)CC1
inactive: RPMI-8226 leukemia 37.3% | OVCAR-8 ovarian 83.8% | OVCAR-5 ovarian 88.7% | OVCAR-4 ovarian 88.7% | SK-OV-3 ovarian 104% | IGROV1 ovarian 71.7% | OVCAR-3 ovarian 45.4% | HS 578T breast 89.2% | NCI/ADR-RES ovarian 104% | T-47D breast 59% | BT-549 breast 76.6% | MDA-MB-435 melanoma 77.2% | SW-620 colon 41.4% | MCF7 breast 45.4% | HCT-116 colon 60.9% | HCC-2998 colon 104% | KM12 colon 86.2%
active: SR leukemia -1.38%
